High-throughput results from PubChem.
Many of the other results were omitted from the sample, so hits are more common in it than they were.
IL-1B inflam inh = inflammasome signaling inhibition, IL-1 beta readout. AID 743279. actives 4.7% (n = 360,000). THP-1 LPS/ATP IL-1B secretion, AlphaLISA, 16 h; active compounds read low. activity change, % at 57.5 µM; in the data active means activity change below about -50%; inconclusive means mostly about -30% to -49%
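THP-1 cells pretreated 1 hr with compounds (up to 57.5 uM final), then stimulated with LPS (250 ng/mL final) plus ATP (1.25 mM final); secreted IL-1B measured by AlphaLISA after 16 hr, decreased signal indicating inhibition.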
12-LOX inh = inhibitors of human 12S-lipoxygenase ALOX12 | purified 12hLO, xylenol orange hydroperoxide absorbance | Potency, µM (titrated, usually from 108 µM), for the others: top-dose activity change, negative = inhibition, actives largely listed as inhibitors | actives 1.1% (n = 580,000) | P18054; further: potency means the concentration at half of the fitted maximal effect
Target sequence (P18054 whole entry, looked up): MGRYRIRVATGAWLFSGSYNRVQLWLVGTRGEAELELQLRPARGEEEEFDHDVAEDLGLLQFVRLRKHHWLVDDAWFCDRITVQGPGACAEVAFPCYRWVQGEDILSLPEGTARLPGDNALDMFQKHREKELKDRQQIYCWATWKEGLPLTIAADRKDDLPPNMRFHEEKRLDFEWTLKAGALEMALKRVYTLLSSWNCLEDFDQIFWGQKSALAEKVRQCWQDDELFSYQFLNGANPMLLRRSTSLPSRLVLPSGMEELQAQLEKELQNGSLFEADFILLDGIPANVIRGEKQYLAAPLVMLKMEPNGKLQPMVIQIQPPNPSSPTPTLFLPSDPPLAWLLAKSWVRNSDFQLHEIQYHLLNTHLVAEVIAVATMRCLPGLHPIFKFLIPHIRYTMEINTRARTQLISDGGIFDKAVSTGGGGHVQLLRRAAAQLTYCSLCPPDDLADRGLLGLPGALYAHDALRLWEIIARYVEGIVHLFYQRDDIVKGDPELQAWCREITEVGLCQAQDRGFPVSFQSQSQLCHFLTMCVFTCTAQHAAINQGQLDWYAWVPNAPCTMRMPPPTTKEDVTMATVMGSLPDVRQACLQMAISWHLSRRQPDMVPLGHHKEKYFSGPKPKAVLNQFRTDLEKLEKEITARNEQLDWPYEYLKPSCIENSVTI
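Purified human 12hLO at 150 nM in 25 mM Hepes, 0.01% Triton X-100, pH 7.0, preincubated 15 min at room temperature with compound. Reaction started with 40 uM arachidonic acid, 30 min at room temperature. Hydroperoxide measured by Fe-xylenol orange, 573/405 nm absorbance ratio.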
HT1080NT lethal = kills 2HG-producing HT-1080-NT fibrosarcoma cells; HT-1080-NT fibrosarcoma viability, CellTiter-Glo ATP luminescence, 48 h; Potency, µM (highest dose often 46.1 µM), for the others: at the highest dose activity, negative = less viability, actives largely listed as cytotoxic; actives 1.6% (n = 360,000); AID 686970;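 further: NT is the 2HG producing partner of a matched IDH1 knockdown line; potency means the concentration at half of the fitted maximal effect; 0% = DMSO-treated cells and -100% = media-only wells without cells; nearly all actives have a fitted effect of over 55% in size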
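HT-1080-NT fibrosarcoma cells (2HG-overproducing), 750 cells/well in RPMI with 5% FBS, dosed after 2 h and incubated 48 h at 37C. CellTiter-Glo luminescence normalized to DMSO and no-cell wells; concentration-response curves fitted and classed.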
TDP1 cell CPT = DT40-hTDP1 cell growth loss with CPT. chicken DT40 Tdp1-/-;hTDP1 cells + 20 nM CPT, ATP luminescence, 48 h. Potency, µM (top dose mostly 46.2 µM), for inactives: at the highest dose activity change, negative = growth inhibition, most hits filed as inhibitors. actives 12% (n = 420,000). AID 686979; further: potency means the concentration at half of the fitted maximal effect; nearly all actives have a fitted effect of over 55% in size
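Chicken DT40 Tdp1-/- cells complemented with human TDP1, 400 cells/well, exposed to compounds plus 20 nM camptothecin for at least 48 h at 37 C; viability read as ATP content by CellTiter-Glo luminescence.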
TDP1 cell noCPT = qHTS for Inhibitors of human tyrosyl-DNA phosphodiesterase 1 (TDP1): qHTS in cells in absence of CPT. DT40 Tdp1-/- hTDP1 cells, no CPT, ATP luminescence, 48 h. Potency, µM (doses to about 46.2 µM), inactives show top-dose activity change, negative = growth inhibition, hits mostly inhibitors. actives 15% (n = 420,000). AID 686978, 2013; further: potency means the concentration at half of the fitted maximal effect; nearly all actives have a fitted effect of over 55% in size
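A cellular qHTS used chicken DT40 cells lacking endogenous Tdp1 but carrying stably transfected human TDP1. Compounds were applied without camptothecin, and cell growth kinetics were judged by ATP-dependent luminescence after ≥48 hr.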
HT1080 IDH1KD tx = HT-1080 IDH1 knockdown cell toxicity (counter line). actives 2% (n = 360,000). HT-1080 IDH1 knockdown viability, ATP luminescence, 48 h. Potency, µM (highest dose often 46.1 µM), without a hit: top-dose activity, negative = toxicity, most hits filed as cytotoxic;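 further: potency means the concentration at half of the fitted maximal effect; 0% = DMSO wells and -100% = cell-free medium wells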
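Viability of IDH1-knockdown HT-1080 fibrosarcoma cells was assessed by CellTiter-Glo after 48 h at 37 °C with titrated compound; concentration-effect curves were classified by fit quality and response size.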
Numbers without * were called inactive; i = inactive; u = inconclusive; x = no result given; ! = not active in a repeat; [ ] = another dose, or the depositor's remark. Unless noted, the call rests on the fitted dose curve; in most records, active means well fitted curve in the direction sought with a large enough effect; inconclusive means small, poorly fitted or top-dose-only effect, or another doubt; inactive means no such curve, though single readings can be large; an effect the other way counts as inactive or inconclusive. Unless noted, on the % scale 0 is the no-effect control and ±100 the full control effect.

SMILES	IL-1B inflam inh	12-LOX inh	HT1080NT lethal	TDP1 cell CPT	TDP1 cell noCPT	HT1080 IDH1KD tx
CC(/C=C1\N=C(SCc2ccccc2)SC1=O)=C\c1ccccc1	3	u	-3%	-9%	u	-5%
COc1cccc(CN2CC[C@@H]3CN(S(C)(=O)=O)[C@@H]3C2)c1OC	x	19%	x	x	x	x
O=C(COC(=O)/C=C/c1ccccc1)NNC(=O)c1ccc([N+](=O)[O-])cc1	-2	7%	5%	1%	-2%	2%
COC(=O)C1=C(C(=O)OC)C2CCCC1C1N=NN(c3ccccc3)C21 (stereo not drawn)	x	0%	x	x	x	x
Cc1ccc(N(C)C2CN(C(=O)OC(C)(C)C)C2)cc1	x	10%[12.5 µM]	x	x	x	x
O=C(CC1CCCN(c2cn[nH]c(=O)c2)C1)N1CCN(c2cccc(Cl)c2)CC1 (stereo not drawn)	x	13%	x	x	x	x
COc1ccccc1-c1cnc(C(O)c2ccc(Cl)c(Cl)c2)[nH]1 (stereo not drawn)	-19	-18%	-27%	u	16µM*	u
C=CCn1c(SCc2csc(-c3ccc(Cl)cc3)n2)nnc1-c1ccccc1OC	-29	-25%	-19%	23µM*	u	u
CCOc1ccc(S(=O)(=O)N(C)CC(=O)NCC2CCCO2)cc1Cl (stereo not drawn)	x	6%	x	x	x	x
O=C(NCc1ccc(F)cc1Cl)c1noc(-c2ccc3c(c2)OCO3)n1	x	-9%	x	x	x	x
OC(c1ccc(Cl)c(Cl)c1)c1ncc(-c2ccccc2C(F)(F)F)[nH]1 (stereo not drawn)	-12	-17%	u	u	18µM*	u
Cc1cccc(C2NC(c3cccc(C)c3)C([N+](=O)[O-])C(C)(C)C2[N+](=O)[O-])c1 (stereo not drawn)	-8	-21%	4%	u	16µM*	8%
Cc1ccccc1P(=O)(c1ccccc1)c1ccccc1C	4	2%	0%	u	18µM*	-20%
NC(CSS(=O)(=O)O)=NCCC12CC3CC(CC(O)(C3)C1)C2	7	-2%	7%	9%	5%	7%
CCOC(=O)C1=C(C)OC(N)=C(C#N)C1c1cc(F)ccc1F (stereo not drawn)	-66*	-17%	u	u	u	u
Clc1cccc(-c2noc(CSc3nnc(C4CC4)n3-c3ccccc3)n2)c1	x	-21%	x	x	x	x
O=C(NN1C(=O)c2ccccc2NC1c1ccoc1)c1ccccc1 (stereo not drawn)	-4	7%	6%	-4%	3%	9%
Cc1ccc(N2C(=O)c3cccc4c(Oc5ccccc5[N+](=O)[O-])ccc(c34)C2=O)c(C)c1	13	-4%	16%	10µM*	6.5µM*	4%
COc1ccc(-c2ccc(C(=O)NCc3ccc(N4CCN(C)CC4)cc3)c3occc23)c(C)c1	u	u	23µM*	16µM*	16µM*	u
O=C1NC(c2ccc(Br)cc2)c2c(-c3ccccc3)n[nH]c21 (stereo not drawn)	x	-10%	x	x	x	x
C[C@H]1CN([C@@H](C)CO)C(=O)Cc2cc(NC(=O)Nc3ccccc3)ccc2O[C@H]1CN(C)Cc1ccccc1	-72*	u	-24%	21µM*	21µM*	u
Cc1ccc(C(=O)CSc2ncnc3sc4c(c23)CCCC4)cc1	-5	11%	-6%	u	21µM*	15%
O=S(=O)(Nc1ccc(-c2ccc(NS(=O)(=O)c3ccccc3)cc2)cc1)c1ccccc1	-4	u	u	u	23µM*	u
COC(=O)[C@]12CCCCC=C1N(CCc1ccc(OC)c(OC)c1)C(=O)[C@H](CC(=O)NCc1ccc(C)o1)C2	-11	-39%	12%	16µM*	u	22%
O=C(C1CCC(=O)N1Cc1ccccc1Cl)N1CCN(c2cccc(Cl)c2)CC1 (stereo not drawn)	-2	398%	-14%	23µM*	23µM*	u
SMILES	IL-1B inflam inh	12-LOX inh	HT1080NT lethal	TDP1 cell CPT	TDP1 cell noCPT	HT1080 IDH1KD tx
COc1ccccc1NC(=S)N(Cc1ccco1)Cc1cc2ccc(C)c(C)c2[nH]c1=O	11	u	u	0.58µM*	0.58µM*	u
CCc1ccc(-c2ccc(SCc3ccccn3)nn2)cc1	u	0%	-13%	4%	u	-10%
CC[C@H]1CN(C(=O)c2ccnc(Cl)c2)CC[C@H]1CC(=O)NCc1ccc2c(c1)OCO2	x	25%	x	x	x	x
CC(=O)CCc1c(C)c2cccc(C)c2[nH]c1=O	-15	0%	u	18µM*	u	-6%
COc1ccc2c(n1)Sc1nc3ccccc3nc1N2	16	u	24%	u	u	13%
O=C(Nc1ccc(Cl)cc1)[C@@H]1[C@@H]2C(=O)N(c3ccc(Cl)cc3)C(=O)[C@@H]2[C@H]2C=CC=NN21	11	u	-15%	u	u	-16%
Cc1ccc(-n2ncc3c(=O)[nH]c(SCC(=O)N4CC(=O)Nc5ccccc54)nc32)cc1	26	22%	-4%	-10%	-8%	-16%
CCOC(=O)N1CCN(S(=O)(=O)c2ccc(C(=O)N(CCCN(C)C)c3nc4ccc(OC)cc4s3)cc2)CC1	u	i	-4%	u	u	-4%
CCn1c(=O)c([N+](=O)[O-])c(NCC2CCCO2)c2ccccc21 (stereo not drawn)	10	-13%	24%	4%	-14%	7%
COc1cccc(-c2cc(CNC(=O)C(c3ccc(F)cc3)N(C)C)no2)c1 (stereo not drawn)	x	-2%	x	x	x	x
Cn1c(SCc2cccc(C#N)c2)nc2ccccc2c1=O	-50*	10%	u	u	u	u
CCc1cccc(NC(=O)Cc2csc(NC(=O)c3ccoc3C)n2)c1	x	-13%	x	x	x	x
ON=C1c2ccccc2-c2ccc(F)cc21	-12	-6%	1%	u	18µM*	-1%
